The values below come from PubChem BioAssay (NCI).

This is part of a sample that, as a whole, favours compounds with a hit. Of some 83,000 tested, about 20% had one in any assay.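 Method: cells in 96-well plates; compound added at one concentration; 48 h incubation; percent growth measured; values under 10 scored active.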 Unmarked numbers belong to inactive results. Active and inactive are the calls of the source.

Among the test systems are NCI-H23 lung; NCI-H226 lung; NCI-H322M lung; HOP-62 NSCLC; NCI-H460 lung; HOP-92 NSCLC; NCI-H522 lung; A549/ATCC NSCLC; 786-0 renal; COLO 205 colon; DU-145 prostate; K-562 leukemia; MALME-3M melanoma; MDA-MB-231 breast; RXF 393 renal; SF-268 CNS; SF-295 CNS; SF-539 CNS; UACC-257 melanoma; M14 melanoma.
Holding throughout (test): NCI-60 one-dose screen, 48 h (100 = growth as untreated, 0 = no growth, -100 = all killed)
Common to all, as to details: 10 µM unless noted

As to `CC(Sc1nc2sc3c(c2c(=O)n1-c1ccc(Cl)cc1)CCCC3)C(=O)Nc1nc(-c2ccc(Br)cc2)cs1` (stereo not given), the growth in the assay on NCI-H23 lung was 95.3%; in the assay with NCI-H226 lung, 94.3%; with NCI-H322M lung it was 95.8%; in the assay with HOP-62 NSCLC it was 91.5%; in the assay on NCI-H460 lung it was 104%; with HOP-92 NSCLC it was 110%. For the same compound, the growth in the assay with NCI-H522 lung is 82.1%; in the assay on A549/ATCC NSCLC it was 100%; with 786-0 renal, 92.6%; in the assay on COLO 205 colon, 110%; in the assay with DU-145 prostate, 105%; in the assay with K-562 leukemia it was 96.5%. The growth in the assay with MALME-3M melanoma is 95.2%; in the assay with MDA-MB-231 breast it was 89.1%; in the assay on RXF 393 renal, 101%; in the assay on SF-268 CNS it was 93.5%; in the assay with SF-295 CNS, 100%; in the assay on SF-539 CNS it was 107%. Further, the figures for the growth in the assay on UACC-257 melanoma and with M14 melanoma were 93% and 94%, respectively.

Turning to `COc1ccc2c(c1)C(=O)CC(c1ccccc1OC)O2` (stereo not given), the growth with NCI-H23 lung is 86.9%; in the assay on NCI-H226 lung, 93.8%; in the assay with NCI-H322M lung, 104%; in the assay with HOP-62 NSCLC, 92.6%; with NCI-H460 lung, 100%; in the assay with HOP-92 NSCLC it was 94.3%. Besides, the growth with NCI-H522 lung was 93%; in the assay with A549/ATCC NSCLC, 96%; with 786-0 renal, 104%; in the assay on COLO 205 colon it was 109%; in the assay with DU-145 prostate it was 103%; in the assay with K-562 leukemia it was 101%. Moreover, the growth in the assay with MALME-3M melanoma is 102%; in the assay with MDA-MB-231 breast, 86.8%; with RXF 393 renal, 106%; in the assay on SF-268 CNS it was 96.6%; with SF-295 CNS, 101%; in the assay with SF-539 CNS it was 96.6%. In addition, the values for the growth in the assay with UACC-257 melanoma and in the assay with M14 melanoma were 101% and 106%, respectively.

On to `CNCCn1c(=O)c2cc(OC)c(OC)cc2c2ccc3cc4c(cc3c21)OCO4`, for which the growth with NCI-H23 lung was -18.1% (active); with NCI-H226 lung, -98.8% (active); with NCI-H322M lung it was -14.5% (active); with HOP-62 NSCLC it was 3.19% (active); in the assay on NCI-H460 lung, -18.4% (active); in the assay on HOP-92 NSCLC, -5.84% (active). The growth in the assay on NCI-H522 lung was -35.2% (active); with A549/ATCC NSCLC, -81.2% (active); in the assay on 786-0 renal it was -51% (active); with COLO 205 colon it was -61.6% (active); in the assay with DU-145 prostate it was 5.52% (active); in the assay with K-562 leukemia, 2.28% (active). Also, the growth with MALME-3M melanoma is -85.3% (active); in the assay with MDA-MB-231 breast, 0.962% (active); in the assay with RXF 393 renal, -76.1% (active); with SF-268 CNS, 11.9%; in the assay on SF-295 CNS, 6.74% (active); with SF-539 CNS, -30.4% (active). The values for the growth in the assay with UACC-257 melanoma and in the assay with M14 melanoma were -76.3% (active) and -50.5% (active), respectively.

With `COc1cc(C2C3CC4CCCC[C@H]4N3[C@@]3(C(=O)Nc4cc(Cl)ccc43)C2C(=O)c2nc3ccccc3[nH]2)cc(OC)c1OC` (stereo not given in full), the growth in the assay with NCI-H23 lung is 75.1%; in the assay on NCI-H226 lung, 76.1%; in the assay with NCI-H322M lung, 88.3%; in the assay with HOP-62 NSCLC it was 90.1%; in the assay with NCI-H460 lung, 42%; with HOP-92 NSCLC, 64.2%. Moreover, the growth with NCI-H522 lung is 68.2%; in the assay on A549/ATCC NSCLC it was 43.3%; in the assay with 786-0 renal, 67%; with COLO 205 colon, 59.7%; in the assay with DU-145 prostate it was 80.5%; in the assay on K-562 leukemia, 40.5%. Also, the growth with MALME-3M melanoma was 56.6%; in the assay on MDA-MB-231 breast, 76.8%; in the assay on RXF 393 renal, 51.1%; with SF-268 CNS, 67.3%; in the assay with SF-295 CNS it was 45.5%; in the assay on SF-539 CNS, 70.1%. In addition, the growth was 61.6% in the assay on UACC-257 melanoma and 52% with M14 melanoma.

`COc1cc2c(c(O)c1Cl)C(=O)c1c(O)cc(C[C@H](C)O)cc1[C@H]2[C@H]1c2cc(C[C@H](C)O)cc(O)c2C(=O)c2c1cc(OC)c(Cl)c2O`: the growth in the assay with NCI-H23 lung is 9.36% (active); in the assay on NCI-H226 lung it was 19%; in the assay on NCI-H322M lung, 17.7%; in the assay on HOP-62 NSCLC, 12.4%; in the assay on NCI-H460 lung, -0.266% (active); in the assay with HOP-92 NSCLC, -24.2% (active). Besides, the growth was 5.59% (active) with NCI-H522 lung; 12.5% in the assay on A549/ATCC NSCLC; 14.3% in the assay on 786-0 renal; -72.5% (active) in the assay with COLO 205 colon; 23.8% with DU-145 prostate; 11.7% with K-562 leukemia. In addition, the growth is -32.6% (active) in the assay on MALME-3M melanoma; -57.9% (active) in the assay on MDA-MB-231 breast; 10.4% in the assay on RXF 393 renal; 21.4% in the assay on SF-268 CNS; -14.6% (active) in the assay on SF-295 CNS; -8.14% (active) in the assay with SF-539 CNS. For the same compound, the growth is -4.04% (active) with UACC-257 melanoma and 19% in the assay with M14 melanoma.

Turning to `CCCCCCCCOc1ccc(/C=N/Nc2cc(C)nc3ccc(Br)cc23)cc1`, the growth was 81.9% with NCI-H23 lung; 97.4% with NCI-H226 lung; 95.6% in the assay with NCI-H322M lung; 87.5% in the assay with HOP-62 NSCLC; 16.1% in the assay with NCI-H460 lung; 105% with HOP-92 NSCLC. Further, the growth in the assay on NCI-H522 lung was 71.6%; in the assay with A549/ATCC NSCLC, 27.9%; in the assay with 786-0 renal it was 28.9%; in the assay with COLO 205 colon it was 83.9%; with DU-145 prostate, 33.5%; in the assay with K-562 leukemia, 10.7%. The growth in the assay with MALME-3M melanoma is 40.8%; in the assay on MDA-MB-231 breast, 33.2%; with RXF 393 renal it was 88.3%; in the assay on SF-268 CNS, 86.3%; in the assay with SF-295 CNS, 78.8%; in the assay on SF-539 CNS it was 32.6%. Moreover, the values for the growth in the assay on UACC-257 melanoma and in the assay with M14 melanoma were 84% and 53.6%, respectively.

On to `COc1ccccc1NC(=O)C1CC(c2ccc(F)cc2)=NO1` (stereo not given), for which the growth in the assay on NCI-H23 lung is 100%; in the assay with NCI-H226 lung it was 99.2%; with NCI-H322M lung, 102%; with HOP-62 NSCLC, 97.5%; in the assay with NCI-H460 lung, 98.5%; in the assay on HOP-92 NSCLC, 89.7%. Moreover, the growth is 92.6% in the assay on NCI-H522 lung; 95.2% in the assay with A549/ATCC NSCLC; 101% in the assay with 786-0 renal; 111% in the assay with COLO 205 colon; 106% with DU-145 prostate; 95% in the assay with K-562 leukemia. The growth in the assay with MALME-3M melanoma was 100%; in the assay on MDA-MB-231 breast, 98.5%; in the assay with RXF 393 renal, 97%; in the assay with SF-268 CNS, 97.4%; in the assay with SF-295 CNS, 96.2%; in the assay on SF-539 CNS, 95.5%. The growth with UACC-257 melanoma is 107%; in the assay with M14 melanoma, 104%.

For the compound `COc1cc(F)c(/C=C/c2cc(/C=C/c3cc(OC)c(OC)cc3F)on2)cc1OC`, the growth was 79.4% in the assay on NCI-H23 lung; 56.8% with NCI-H226 lung; 96% in the assay with NCI-H322M lung; 107% with HOP-62 NSCLC; 72.1% with NCI-H460 lung; 88.4% in the assay with HOP-92 NSCLC. Besides, the growth with NCI-H522 lung is 62.3%; with A549/ATCC NSCLC, 81.3%; in the assay with 786-0 renal it was 87.3%; in the assay on COLO 205 colon, 80%; with DU-145 prostate, 88.2%; with K-562 leukemia it was 63.3%. The growth in the assay on MALME-3M melanoma was 69.3%; in the assay with MDA-MB-231 breast, 83%; in the assay on RXF 393 renal, 92.8%; in the assay with SF-268 CNS, 86.7%; in the assay on SF-295 CNS, 97.7%; in the assay with SF-539 CNS it was 98%. Further, the growth is 86.3% with UACC-257 melanoma and 80.9% in the assay with M14 melanoma.
